Data from PubChem BioAssay (NCI).
Compounds without any hit were thinned out: in the full panel of roughly 79,000, 15% have a hit. Values without a mark were called inactive. Calls of active or inactive are those of the source. Cut-off read from the data, not from the text of the source: active = growth inhibition above about 70%; inactive = the rest. Residues, ends and D or L forms follow the SMILES beside them. *: point of attachment. Fmoc = O=C(OCC1c2ccccc2-c2ccccc21)*; Boc = CC(C)(C)OC(=O)*

Assay: NCI Yeast Anticancer Drug Screen. Data for the rad50EPP+ strain (AID 151);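 note: 0% = growth of vehicle-treated control cultures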
Conditions: S. cerevisiae rad50 mutant strain, stronger effect = higher value
Procedure: Growth inhibition of yeast strains with defined genetic alterations is measured as a screen for potential anti-cancer activity. Selected strains with alterations in DNA damage repair or cell cycle control were exposed to compounds and growth inhibition was measured relative to vehicle treated controls. The strain used in this assay is rad50EPP+

Structure (SMILES) | growth inhibition (at 1.2 µM) | growth inhibition (at 3.7 µM) | growth inhibition (at 11.0 µM) | growth inhibition (at 33.0 µM) | growth inhibition (at 100.0 µM)
C[N+](C)([O-])CCCNc1c2ccccc2nc2cccc([N+](=O)[O-])c12 | 28% | 44% | 79% (active) | 94% (active) | 95% (active)
C1=CCN([B-](c2ccccc2)[C+]2CCCCC2)C=C1 | -3% | -4% | -3% | 2% | 22%
O=C(O)c1ccc2cc(Cl)c3ccccc3c2c1 | 3% | 9% | 17% | 24% | 21%
CC(C)(C)OC(=O)NCCCCC(NC(=O)C(Cc1c[nH]c2ccccc12)NC(=O)OCC1c2ccccc2-c2ccccc21)C(=O)O (stereo not given) (Fmoc-Trp-Lys(Boc)-OH; configuration not given here) | -1% | 0% | 2% | 2% | -5%
CCS(=O)(=O)Nc1ccc(Nc2c3ccccc3nc3ccccc23)c(OC)c1 | -1% | 17% | 48% | 77% (active) | 84% (active)
CN(C)CCNCCCNc1c2ccccc2nc2cccc([N+](=O)[O-])c12 | 9% | 26% | 69% | 90% (active) | 95% (active)
COc1ccc(C(C)c2cc3c(cc2OCC(C)=O)OCO3)cc1 (stereo not given) | -3% | 1% | 3% | 12% | 11%
CC(C)OP(=O)(OC(C)C)/C(Cl)=N/Nc1ccc([N+](=O)[O-])cc1 | 25% | 50% | 93% (active) | 96% (active) | 96% (active)
